Shown are actives, neighbours in structure and some others; about 2.4% of the full set was active somewhere.
Pol kappa inh = blocks human DNA polymerase kappa activity; Q9UBT6; purified Pol kappa, fluorescent DNA synthesis assay, 10 min; Potency, µM (doses to about 107 µM), most hits filed as inhibitors; 400,000 compounds, 0.53% hits; AID 588579
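Kinetic fluorescence screen: compound preincubated 15 min RT with 10 nM enzyme; 50 nM substrate (final) initiates; reads at 0/10 min.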
FEN1 inhibitor = blocks human flap endonuclease 1. Recombinant FEN1 flap cleavage, fluorescence, 15 min. Potency, µM (highest dose often 114 µM), most hits filed as inhibitors. 390,000 compounds, 0.35% hits. AID 588795; further: nearly all actives have a fitted effect of over 65% in size
Target sequence (P39748 whole entry, looked up): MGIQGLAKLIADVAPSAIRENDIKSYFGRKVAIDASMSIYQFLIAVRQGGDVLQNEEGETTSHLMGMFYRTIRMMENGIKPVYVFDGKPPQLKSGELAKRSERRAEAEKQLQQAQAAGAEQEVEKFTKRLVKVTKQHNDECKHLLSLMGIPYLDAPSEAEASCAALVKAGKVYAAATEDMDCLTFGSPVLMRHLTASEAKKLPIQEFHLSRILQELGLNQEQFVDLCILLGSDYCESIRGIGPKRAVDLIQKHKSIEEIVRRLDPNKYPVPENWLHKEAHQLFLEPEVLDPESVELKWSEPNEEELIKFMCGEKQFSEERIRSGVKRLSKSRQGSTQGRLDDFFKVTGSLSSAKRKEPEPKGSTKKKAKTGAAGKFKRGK
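FEN1 at 10 nM preincubated with compounds 15 min at room temperature, then flap DNA substrate added at 50 nM final. Signal read at 0 and 15 min; concentration-response fitted with four-parameter Hill equation.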
POLB inh = blocks human DNA polymerase beta activity. Pol beta primer extension/strand displacement, fluorescence kinetic. P06746. Potency, µM (top dose mostly 114 µM), actives largely listed as inhibitors. AID 485314. 340,000 compounds, 1.3% hits
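Values derive from four-parameter Hill fits of normalized kinetic data: reads at 0 and 10 min following addition of 50 nM substrate to 10 nM Pol beta preincubated 15 min with compound.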
POLH inh = inhibitors of human DNA polymerase eta | recombinant Pol eta, fluorescent DNA replication assay | Potency, µM (doses to about 114 µM), actives largely listed as inhibitors | 390,000 compounds, 1.2% hits
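Pol eta at 10 nM preincubated with compounds 15 min at room temperature; reaction started with fluorescent substrate (50 nM final) and read kinetically at 0 and 10 min.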
WRN inhibitor = WRN helicase (human) inhibition. Q14191. WRN helicase unwinding, fluorescent forked duplex, kinetic. Potency, µM (series often up to 114 µM), usual class: inhibitors. 360,000 compounds, 0.46% hits; further: nearly all actives have a fitted effect of over 55% in size
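Kinetic fluorescence helicase assay: unwinding of a quenched forked DNA duplex (100 nM final) with 2 mM ATP final raises red fluorescence (525/598 nm). Compounds sat 15 min at room temperature with 20 nM WRN beforehand.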
Pol iota inh = blocks human DNA polymerase iota activity. Pol iota fluorescent replication assay, 10 min. Potency, µM (titrated, usually from 115 µM), usual class: inhibitors. Q9UNA4. AID 588590. 390,000 compounds, 1% hits
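Fluorescent replication assay read twice, at 0 min and 10 min after adding 50 nM (final) substrate. Enzyme (10 nM) and compounds were first incubated 15 min at room temperature; enzyme-free buffer wells were negative controls.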
Numbers stand for hits; – = inactive; ? = inconclusive; · = no result given; ! = not active in a repeat; [ ] = another dose, or the depositor's remark. The call rests on the fitted dose curve; in most records, active means well fitted curve in the direction sought with a large enough effect; inconclusive means small, poorly fitted or top-dose-only effect, or another doubt; inactive means no such curve, though single readings can be large; an effect the other way counts as inactive or inconclusive.

SMILES	Pol kappa inh	FEN1 inhibitor	POLB inh	POLH inh	WRN inhibitor	Pol iota inh
O=C(O)C1C(c2ccccc2)C(C(=O)OCc2ccco2)C1c1ccccc1 (stereo not given)	–	–	?	79µM	–	?
O=C(COC(=O)C1CCCCC1C(=O)N1CCc2ccccc21)NCc1ccco1 (stereo not given)	?	–	31.6µM	25.1µM	–	?
CC(C)CCNC(=O)c1ccc2c(c1)NC(=O)C(CS(=O)(=O)Cc1cccc(Br)c1)N2 (stereo not given)	–	–	10µM	–	·	?
COc1ccc(S(=O)(=O)Nc2cccc3ccccc23)cc1	–	–	·	·	·	–
O=C1OC(c2ccccc2)=N/C1=C\C=C\c1ccco1	–	–	–	–	–	?
Cc1ccc(NC(=S)NNc2ccc([N+](=O)[O-])cc2S(=O)(=O)Nc2ccccc2C(=O)O)cc1C	–	–	?	28.2µM	?	–
O=C(CNC(=O)c1cc(Cl)nc2ccccc12)Nc1ccccc1Br	–	–	·	–	–	–
CNc1ccc(/C=C/c2ccccc2)cc1	–	–	·	·	·	–
COc1ccccc1-n1c(SCC(=O)N2CCOCC2)nc2ccccc2c1=O	–	–	–	–	–	–
CCOC(=O)c1c(C)oc2nc(C)nc(NCCCN3CCN(c4cccc(C)c4)C(C)C3)c12 (stereo not given)	?	–	–	–	·	89.1µM
NC(=O)COC(=O)c1cc(-c2ccco2)nc2ccccc12	?	?	?	45µM	–[11.6 µM]	?
CCN(CC)S(=O)(=O)c1ccc(C(=O)NCc2ccc3c(c2)cc(C)n3C)cc1	–	?	–	–	50.1µM	?
COc1ccc2[nH]c3nc(SCC(=O)NNC(=O)c4ccc(OC)c(OC)c4)nnc3c2c1	–	–	–	?	–	–
COc1ccc(-c2cc(-c3ccccc3)nc(SC(C)C(=O)O)c2C#N)cc1 (stereo not given)	–	–	–	–	–	39.8µM
O=C(CSc1nc(=O)n2cc(Cl)ccc2n1)NCCc1ccccc1	–	–	·	25µM	–	?
CCCCC1=CC2=C(c3ccco3)C(=O)C(C)(OC(=O)c3ccc(OC)cc3)C(=O)C2=CN1Cc1ccc2c(c1)OCO2 (stereo not given)	–	–	35µM	–	–[11.6 µM]	?
COCCn1c(=NC(=O)c2ccc3c(c2)OCCO3)sc2cc(C(=O)OC)ccc21	–	–	–	–	·	–
CC(=O)Nc1cccc(C(=O)NCc2ccc3c(c2)CCN3C(=O)c2ccc(F)cc2)c1	–	–	–	–	·	–
CCCCCCCCC[n+]1cccc2c3ccccc3ccc21	–	–	–	–	–	–
Cc1ccccc1C(=O)Nc1ccccc1OCc1cc(=O)n2ccccc2n1	–	–	–	–	·	–
COc1cc(N2Cc3ccccc3C2)ccc1C=O	–	–	11.2µM	?	–	?
O=C(C[N+]12CN3CN(CN(C3)C1)C2)c1ccc(O)c(O)c1	3.16µM	14.1µM	·	·	·	10µM
O=C(O)C1Cc2ccccc2CN1S(=O)(=O)c1ccccc1 (stereo not given)	–	–	–	79.4µM	–[11.6 µM]	–
CC(C)N(C(=O)Nc1ccc2nsnc2c1)C(C)C	50µM	?	10µM	8.9µM	?	1µM
O=C(Nc1ccc(C2=NCCN2)cc1)c1ccc(Cl)c(C(=O)Nc2ccc(C3=NCCN3)cc2)c1	·	·	50.1µM	·	·	·
SMILES	Pol kappa inh	FEN1 inhibitor	POLB inh	POLH inh	WRN inhibitor	Pol iota inh
Cc1cccc(C(=O)N2CCNC(=O)C2CC(=O)Nc2ccc(F)cc2)c1 (stereo not given)	–	–	–	–	·	–
CCCN1CCN(c2ncc3c(n2)CCN(Cc2ccc(OC)c(OC)c2OC)C3)CC1	–	–	–	–	·	–
O=C1CN(C(=O)c2ccc(Cl)cc2Cl)C(c2ccc(F)cc2)c2cc(F)ccc2N1 (stereo not given)	–	–	–	–	·	–
C=C(NC(=O)C(=C)NC(=O)c1csc(C2=NC3c4csc(n4)C4NC(=O)c5csc(n5)C(C(C)(O)C(C)O)NC(=O)C5CSC(=N5)C(=CC)NC(=O)C(C(C)O)NC(=O)c5csc(n5)C3(CC2)NC(=O)C(C)NC(=O)C(=C)NC(=O)C(C)NC(=O)C(C(C)CC)NC2C=Cc3c(C(C)O)cc(nc3C2O)C(=O)OC4C)n1)C(N)=O (stereo not given)	–	·	·	·	·	·
CCN(CC)CCNc1ncnc2c1[nH]c1ccc(OC)cc12	·	·	–	·	·	·
Cc1ccc(-c2n[nH]c(=S)n2/N=C/C=C/c2ccccc2[N+](=O)[O-])cc1	–	?	32µM	?	?	?
CCOc1ccc(NC(=O)c2cc3c(s2)-c2ccccc2OC3)cc1	–	–	–	–	·	–
Cc1nc2ccc(NC(=S)NCCCO)cc2nc1C	–	–	–	?	–	18µM
Cc1ccc(C)c(NC(=O)Cn2nnc(C(=O)NCc3ccccc3Cl)c2N)c1	–	–	35µM	–	·	?
Cc1cc(C(=O)CSc2nc3ccc(Cl)cc3[nH]2)c(C)n1Cc1ccco1	?	–	·	–	–	22µM
COc1ccccc1N(C)C	–	–	·	·	·	–
O=C1NN(c2cccc(Br)c2)C(=O)/C1=C/c1cccs1	–	–	–	79.4µM	–	?
C#CCOCCOCCOCCNc1nc(N2CCN(C(=O)[C@H](Cc3ccc(O)cc3)n3cc([C@@H](N)CC(C)C)nn3)CC2)nc(N2CCN(C(=O)[C@H](Cc3ccc(O)cc3)n3cc([C@@H](N)CC(C)C)nn3)CC2)n1	·	·	32µM	·	·	·
Cc1cc(Nc2ccc(O)cc2)ccc1N	–	?	·	·	·	20µM
Clc1ccccc1-c1nc(NCc2cccs2)c2ccccc2n1	32µM	·	·	·	·	·
Cc1cc(O)ccc1N=Cc1c(C(F)(F)F)[nH][nH]c1=O	–	?	14µM	–	–	8.9µM
O=C(N/N=C/c1cccc(Cl)c1Cl)Nc1ccccc1	–	–	–	–	–	–
CCc1nn(CC(=O)N2CCC(C)CC2)c(=O)c2cc3occc3n12	–	–	–	–	·	–
O=C(Nc1ccc(-c2cn3ccccc3n2)cc1)c1cccs1	?	–	10µM	?	–[11.6 µM]	?
CCOC(=O)c1[nH]c2ccc(C)cc2c1NC(=O)CN1CCCCC1	–	–	–	–	–	–
COc1cc(/C=C2\SC(=S)N(C(C(=O)O)c3ccccc3)C2=O)ccc1O (stereo not given)	–	–	?	?	50µM	28µM
COc1ccc(N2C(=O)C(CC(N)=O)N(NC(=O)CCc3ccccc3)C2=O)cc1 (stereo not given)	–	–	22µM	–	–	–
N#Cc1c(-c2ccc(Cl)cc2)c(-c2ccc(Cl)cc2)nn(CCO)c1=O	–	–	·	–	–	–
Cc1ccc(S(=O)(=O)N2[C@@H](c3ccc(Cl)cc3)C(C(=O)O)=CC[C@H]2c2cccc(Cl)c2)cc1	–	–	·	–	–	–
O=c1c(-c2cccs2)nc2cncnc2n1Cc1ccc(F)cc1	–	·	·	·	·	·
SMILES	Pol kappa inh	FEN1 inhibitor	POLB inh	POLH inh	WRN inhibitor	Pol iota inh
CCc1cc2c(=O)c(-c3nc4ccccc4n3C)coc2c(CN2CCCCC2)c1O	–	–	–	–	–	–
CC1(C)C(O)CC[C@]2(C)C1CC[C@@]1(C)C2C(=O)C=C2[C@@H]3C[C@@](C)(C(=O)O)CC[C@@]3(C)CCC21C (stereo not given in full)	–	·	·	·	·	·
O=C(COc1ccccc1/C=C1\SC(=O)NC1=O)Nc1ccc(F)cc1	–	–	?	70.8µM	–	–
COc1cccc(-n2cc(C(=O)Nc3cc(OC)c(OC)c(OC)c3)c3ccccc3c2=O)c1	–	–	–	–	·	–
COc1ccc(C(=O)Oc2ccc(C3NC(=O)c4c(sc5c4CCN(C)C5)N3)cc2OC)cc1 (stereo not given)	–	–	–	–	·	–
Cc1oc2c(c(=O)c1C)C(=O)CC(c1ccccc1)C2 (stereo not given)	–	–	–	–	–	–
CC(=O)c1ccc(N2C(=O)N(Cc3cccc(C(F)(F)F)c3)c3ccccc3S2(=O)=O)cc1	–	–	–	?	·	–
CC1=CC(=O)c2c(O)ccc(O)c2C1=O	·	·	1.8µM	·	·	·

Bioassay records (PubChem)
